Laboratory results published in PubChem BioAssay.
Several values for one entry are separate records, joined by “and”; a condition that tells them apart may be missing. Equal entries are not always repeated. Activity calls are given as the source filed them. Unless noted, the rule behind the calls is not given here.

Key:
[1] = liver-stage malaria parasite growth inhibition, primary screen, cell-based, HepG2, luciferase luminescence, HepG2 viability (AID 624349; in the data active = parasite load remaining mostly below about 12%, no sharp cut-off; inactive = mostly above about 10%;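 note: 100% = mean of DMSO negative control wells on the same plate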); conditions: P. berghei liver stage in HepG2, luciferase luminescence, concentration not given here; parasite load remaining: stronger effect = lower value; viability: measured here: HepG2 viability without parasites
[2] = Cy5 fluorescence interference with SSB-bound oligo, artefact control for HCV NS3 helicase inhibitor project, biochemical, NIH Clinical Collection, E. coli SSB (AID 743268)
[3] = system: Hepatitis C virus NS3 helicase; experiment: HCV NS3 helicase inhibitors, primary screen, biochemical, fluorescence polarization, NIH Clinical Collection (AID 743270); conditions: NS3 helicase binding to Cy5-dT15 DNA, stronger effect = higher value, concentration not given here
[4] = target: Single-stranded DNA-binding protein (Escherichia coli (strain K12)) (UniProt P0AGE0); experiment: E. coli SSB displacement from DNA, counter-screen for HCV NS3 helicase inhibitor project, biochemical, fluorescence polarization, NIH Clinical Collection (AID 743271; in the data active = inhibition above about 28%); conditions: stronger effect = higher value, concentration not given here
[5] = fluorescence interference in NS3h assay format, artefact control for HCV NS3 helicase inhibitor project, biochemical, NIH Clinical Collection (AID 743272); conditions: fluorescence interference counterscreen, stronger effect = lower value;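 note: HCV NS3 helicase with a Cy5 labelled single stranded DNA probe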
[6] = stimulators of nuclear beta-catenin in C2C12, primary screen, imaging, WNT3A-conditioned medium, mouse C2C12, NPC library (AID 1117326; in the data active = nuclear beta-catenin stimulation mostly above about 4.2%, no sharp cut-off; inactive = mostly below about 10%); conditions: stronger effect = higher value
[7] = system: Neuropilin-2 / VEGF-C interaction (human); experiment: inhibitors of NRP2–VEGF-C binding, biochemical, microplate binding format, z-score (AID 743281); conditions: microplate NRP2/VEGF-C binding assay; stronger effect = lower value

SMILES | parasite load remaining [1] | viability [1] | fluorescence ratio [2] | inhibition [3] | inhibition [4] | fluorescence ratio [5] | nuclear beta-catenin stimulation ([6]; at 10 µM) | nuclear beta-catenin stimulation ([6]; stimulation, at 2 µM) [%] | z-score [7] | outcome [7]
Oc1c(Cl)cc(Cl)c(Cl)c1Cc1c(O)c(Cl)cc(Cl)c1Cl | -3.37% (inactive) and -0.17% (inactive) and -0.05% (inactive) | 54.9% and 42.6% and 53.4% | 1.01 (inactive) | 15.9% (inactive) | 20.1% (inactive) | 0.92 (inactive) | 15% (inactive) | 8.3 | – | –
C[n+]1ccccc1/C=N/O | 55.9% (inactive) and 86% (inactive) and 126% (inactive) | 133% and 101% and 76.5% | 1 (inactive) | -3.18% (inactive) | -0.48% (inactive) | 0.96 (inactive) | -0.7% (inactive) | -0.6 | – | –
O=C1CCc2ccc(OCCCCN3CCN(c4cccc(Cl)c4Cl)CC3)cc2N1 | 37.5% (inactive) and 20.9% (inactive) and 45.9% (inactive) | 98.8% and 60.3% and 100% | 1 (inactive) | 1.98% (inactive) | 4.52% (inactive) | 1.02 (inactive) | 2.8% (inactive) | 0.4 | 1.76 (inactive) | –
O=C(NCCO[N+](=O)[O-])c1cccnc1 | 31.4% (inactive) and 90.9% (inactive) and 44.6% (inactive) | 48.5% and 74.2% and 98.5% | 1.04 (inactive) | 1.19% (inactive) | 0.67% (inactive) | 1.02 (inactive) | -0.4% (inactive) | -0.5 | -0.101 (inactive) | –
COc1cc(C)nc(-n2nc(C)cc2OC)n1 | 32% (inactive) and 118% (inactive) and 64.4% (inactive) | 46.8% and 89.6% and 75.3% | 0.95 (inactive) | -0.22% (inactive) | 5.91% (inactive) | 0.88 (inactive) | -1.3% (inactive) | -0.3 | -0.659 (inactive) | –
O=C1CC2(CCCC2)CC(=O)N1CCNCC1COc2ccccc2O1 (configuration not stated) | 46.8% (inactive) | 69.1% | 0.98 (inactive) | -8.95% (inactive) | -4.33% (inactive) | 0.98 (inactive) | 0.9% (inactive) | 0.6 | 0.317 (inactive) | –
Cc1c(O)cccc1C(=O)N[C@@H](CSc1ccccc1)[C@H](O)CN1C[C@H]2CCCC[C@H]2C[C@H]1C(=O)NC(C)(C)C | 23.1% (inactive) and 3.4% (inactive) | 69.9% and 65.5% | 0.95 (inactive) | -4.36% (inactive) | 2.98% (inactive) | 0.94 (inactive) | 2.3% (inactive) | -1.9 | 0.175 (inactive) | –
Cn1nnc2c(C(N)=O)ncn2c1=O | 106% (inactive) and 19.4% (inactive) | 79.6% and 80.5% | 1.03 (inactive) | -5.94% (inactive) | -0.87% (inactive) | 0.9 (inactive) | -1.7% (inactive) | 0 | -0.72 (inactive) | –
CNNCc1ccc(C(=O)NC(C)C)cc1 | 101% (inactive) and 80.5% (inactive) and 21.4% (inactive) | 76.9% and 70.8% and 66.5% | 1.04 (inactive) | 1.19% (inactive) | -0.1% (inactive) | 1.02 (inactive) | -2% (inactive) | 1 | -0.83 (inactive) | –
CCCc1c(OCCCCc2nn[nH]n2)ccc(C(C)=O)c1O | 103% (inactive) | 65.9% | 1.03 (inactive) | 5.15% (inactive) | -3.18% (inactive) | 0.98 (inactive) | 0.3% (inactive) | 1.2 | 0.174 (inactive) | –
C[C@@H]1CN(CCCn2c3ccccc3c3ccccc32)C[C@H](C)N1 | 35.7% (inactive) | 37.6% | 0.94 (inactive) | -6.33% (inactive) | 1.18% (inactive) | 0.94 (inactive) | 6.5% (inactive) | 4.9 | -0.119 (inactive) | –
OCc1cccnc1 | 56.9% (inactive) | 66.4% | 0.93 (inactive) | -1.09% (inactive) | -1.18% (inactive) | 0.87 (inactive) | 0.5% (inactive) | 1 | -0.624 (inactive) | –
Cc1[nH]cnc1CN1CCc2c(c3ccccc3n2C)C1=O | 109% (inactive) | 87.6% | 0.99 (inactive) | -8.32% (inactive) | -4.72% (inactive) | 0.96 (inactive) | 1.1% (inactive) | 1.4 | 0.471 (inactive) | –
CC(Oc1c(Cl)cccc1Cl)C1=NCCN1 (configuration not stated) | 53.2% (inactive) and 28% (inactive) | 69% and 138% | 0.98 (inactive) | -8.08% (inactive) | -3.54% (inactive) | 0.95 (inactive) | -2.3% (inactive) | 0.3 | 0.439 (inactive) | –
O=C1c2cccc3c2[C@H](CCC3)CN1[C@@H]1CN2CCC1CC2 | 80.1% (inactive) | 69.6% | 0.94 (inactive) | -1.09% (inactive) | 9.84% (inactive) | 0.96 (inactive) | 0.4% (inactive) | 1.5 | -0.136 (inactive) | –
CCN(CC)CC1CCCCN1CC(=O)N1c2ccccc2C(=O)Nc2cccnc21 (configuration not stated) | 84.2% (inactive) | 71.2% | 1.04 (inactive) | -2.77% (inactive) | -2.41% (inactive) | 1.04 (inactive) | 6.3% (inactive) | 1.6 | -0.131 (inactive) | –
COc1cc(C(=O)NC2CCCNC2)cc(OC)c1OC (configuration not stated) | 134% (inactive) | 80.6% | 1 (inactive) | 2.77% (inactive) | 2.98% (inactive) | 0.98 (inactive) | 22.4% (inactive) | 2.8 | -0.315 (inactive) | –
CN(C)CC/C=C1/c2ccccc2COc2ccc(CC(=O)O)cc21 | 66.3% (inactive) and 36.6% (inactive) | 81.2% and 101% | 0.96 (inactive) | -6.33% (inactive) | -3.54% (inactive) | 0.94 (inactive) | -0.9% (inactive) | 0.1 | -0.65 (inactive) | –
Nc1c2c(nc3c1CCC3)CCCC2 | 74.2% (inactive) | 68.8% | 0.99 (inactive) | 2.77% (inactive) | 1.44% (inactive) | 0.9 (inactive) | 0.3% (inactive) | 0.3 | -0.236 (inactive) | –
COC(=O)CCc1ccc(OCC(O)CNC(C)C)cc1 (configuration not stated) | 82.9% (inactive) and 30.6% (inactive) | 72.2% and 73% | 1.05 (inactive) | -1.98% (inactive) | -5.49% (inactive) | 1.01 (inactive) | -2% (inactive) | 0.1 | 0.0866 (inactive) | –
CN(CCCN1c2ccccc2CCc2ccccc21)CC(=O)c1ccc(Cl)cc1 | 66.2% (inactive) | 68.6% | 0.86 (inactive) | 7.52% (inactive) | 2.98% (inactive) | 1.21 (active) | 1.2% (inactive) | -1.4 | – | inactive
